Source: PubChem BioAssay (EPA / NIEHS)
The source made the active and inactive calls. How the source made its calls: active means hit-call score of the fitted dose curve at least 0.9, where 1 is the maximum; inactive means score below 0.9.

Experiments:
[1] = ATG_E_Box_CIS: Attagene CIS-FACTORIAL HepG2 Assay for human Enhancer Box (E-box) (AID 2282936); conditions: HepG2 E-box cis-reporter transcription, actives raise or lower the signal
Summary of the method: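 Cells: HepG2 (human liver), transient MRTU transfection. Exposure 24 h. RNA → oligo(dT) RT → PCR → 6-FAM label → HpaI → CE. Activity fitted both directions relative to DMSO.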

[2] = ATG_M_61_CIS: Attagene CIS-FACTORIAL HepG2 Assay for M61 Transcription Factor (Internal Marker) (AID 2282937); conditions: HepG2 Attagene CIS-FACTORIAL M61 internal marker reporter; actives raise or lower the signal
Summary of the method: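 HepG2 cells transiently transfected with multiplexed cis-promoter reporter units reporting endogenous transcription factor activity, measured 24 h after dosing. Reporter mRNA quantified by RT-PCR and capillary electrophoresis; bidirectional fit against DMSO baseline.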

[3] = ATG_EGR_CIS: Attagene CIS-FACTORIAL HepG2 Assay for human Early Growth Response 1 (EGR1) (AID 2282938); conditions: HepG2 Attagene CIS-FACTORIAL EGR reporter mRNA; actives raise or lower the signal
Summary of the method: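 HepG2 cells transiently transfected with cis-element-driven multiplexed reporter units, dosed for 24 h. EGR1-element reporter mRNA quantified by RT-PCR, 6-FAM labelling, HpaI digestion and capillary electrophoresis; bidirectional fit versus DMSO.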

[4] = ATG_M_19_CIS: Attagene CIS-FACTORIAL HepG2 Assay for M19 Transcription Factor (Internal Marker) (AID 2282939); conditions: HepG2 Attagene CIS-FACTORIAL M19 internal marker reporter; actives raise or lower the signal
Summary of the method: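 Signals come from fluorescence of labelled reporter-specific PCR fragments resolved by capillary electrophoresis, following 24 h treatment of HepG2 cells transfected with cis-promoter reporter units; activity was fitted in both directions relative to DMSO.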

[5] = ATG_ERE_CIS: Attagene CIS-FACTORIAL HepG2 Assay for Estrogen Response Element (ERE) (AID 2282940); conditions: HepG2 ERE cis-reporter, Attagene RNA transcript; actives raise or lower the signal
Summary of the method: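 Fluorescence of capillary-separated, FAM-labelled reporter cDNA fragments indicates reporter mRNA levels in HepG2 cells exposed to chemicals for 24 h. Transient transfection with cis-regulated units; data fitted in both directions against DMSO.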

[6] = ATG_Ets_CIS: Attagene CIS-FACTORIAL HepG2 Assay for human Erythroblast Transformation Specific (ETS) (AID 2282941); conditions: HepG2 ETS cis-reporter transcription, actives raise or lower the signal
Summary of the method: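 Steps: transfect HepG2 with multiple reporter units; treat compound 24 h; isolate RNA, DNase-treat, reverse-transcribe; PCR-amplify, label with 6-FAM, digest with HpaI; separate by capillary electrophoresis. Activity fitted both directions versus DMSO.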

[7] = target: Hepatocyte nuclear factor 3-beta (Homo sapiens) (UniProt Q9Y261); experiment: ATG_FoxA2_CIS: Attagene CIS-FACTORIAL HepG2 Assay for human Forkhead box A2 (FOXA2) (AID 2282942); conditions: HepG2 cis-reporter transcription factor activity, 24 h; actives raise or lower the signal
Summary of the method: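 HepG2 transiently transfected with a multiplexed cis-promoter reporter library read endogenous FOXA2 activity. After 24 h compound exposure, reporter mRNA was quantified by RT-PCR, HpaI digestion and capillary electrophoresis. Bidirectional fit against DMSO.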

[8] = ATG_FoxO_CIS: Attagene CIS-FACTORIAL HepG2 Assay for human Forkhead box O (FoxO) (AID 2282943); conditions: HepG2 Attagene cis-reporter, FoxO element, mRNA; actives raise or lower the signal
Summary of the method: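 HepG2, transient MRTU transfection (cis element, endogenous TFs). Dose 24 h. TriZol RNA → oligo(dT) RT → PCR → 6-FAM primer extension → HpaI cut → CE. Gain/loss vs DMSO.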

[9] = ATG_GATA_CIS: Attagene CIS-FACTORIAL HepG2 Assay for human GATA Binding Protein (AID 2282944); conditions: HepG2 GATA cis-element reporter, Attagene multiplex mRNA; actives raise or lower the signal
Summary of the method: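 After transfecting HepG2 cells with multiple cis-regulated reporter units, chemicals are dosed for 24 h; isolated RNA undergoes RT-PCR and fluorescent labeling before capillary electrophoresis, with activity expressed against DMSO.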

[10] = ATG_GLI_CIS: Attagene CIS-FACTORIAL HepG2 Assay for human Zinc Finger Protein GLI1 (AID 2282945); conditions: HepG2, Attagene cis-factorial reporter mRNA, GLI element; actives raise or lower the signal
Summary of the method: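 Bidirectional curve fits relative to DMSO, using reporter mRNA levels from RT-PCR plus capillary electrophoresis. Cells were HepG2 transiently carrying cis-regulated reporter constructs, harvested 24 h after dosing.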

Chain of Hepatocyte nuclear factor 3-beta (Homo sapiens) (Q9Y261 whole entry, looked up): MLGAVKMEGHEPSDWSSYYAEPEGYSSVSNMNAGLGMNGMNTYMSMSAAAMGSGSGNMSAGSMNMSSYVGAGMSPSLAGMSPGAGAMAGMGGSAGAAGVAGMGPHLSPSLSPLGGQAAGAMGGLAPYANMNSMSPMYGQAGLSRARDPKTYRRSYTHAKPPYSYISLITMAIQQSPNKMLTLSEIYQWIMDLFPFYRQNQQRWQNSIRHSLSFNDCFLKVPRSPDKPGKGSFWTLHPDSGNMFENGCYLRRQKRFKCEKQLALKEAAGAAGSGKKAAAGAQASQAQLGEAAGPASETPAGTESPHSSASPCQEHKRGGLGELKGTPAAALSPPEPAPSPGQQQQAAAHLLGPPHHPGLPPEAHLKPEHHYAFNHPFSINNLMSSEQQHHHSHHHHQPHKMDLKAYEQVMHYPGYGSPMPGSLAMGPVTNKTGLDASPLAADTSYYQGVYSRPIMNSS

Compound	outcome [1]	outcome [2]	outcome [3]	outcome [4]	outcome [5]	outcome [6]	outcome [7]	outcome [8]	outcome [9]	outcome [10]	AC50 [3]	AC50 [5]	AC50 [6]	AC50 [1]	AC50 [8]	AC50 [7]
CCOC(=O)CC	inactive	inactive	inactive	inactive	inactive	inactive	inactive	inactive	inactive	inactive						
CCC(CO)CO	inactive	inactive	inactive	inactive	inactive	inactive	inactive	inactive	inactive	inactive						
Oc1ccc(Cl)cc1Cc1cc(Cl)ccc1O	inactive	inactive		inactive			inactive	inactive	inactive	inactive	8.39 µM (active)	3.04 µM (active)	6.68 µM (active)			
O=S(=O)(O)c1ccccc1C=Cc1ccc(-c2ccc(C=Cc3ccccc3S(=O)(=O)O)cc2)cc1		inactive	inactive	inactive	inactive	inactive	inactive	inactive	inactive	inactive				40.6 µM (active)		
CN(C)c1ccc(N=Nc2ccccc2C(=O)O)cc1		inactive		inactive	inactive	inactive	inactive		inactive	inactive	47.4 µM (active)			15.6 µM (active)	66.9 µM (active)	
CN(C)c1ccc(C(=N)c2ccc(N(C)C)cc2)cc1		inactive		inactive	inactive	inactive		inactive	inactive	inactive	1.36 µM (active)			56.6 µM (active)		0.721 µM (active)
O=C1C(N(CO)C(=O)NCO)N(CO)C(=O)N1CO (stereo not given)	inactive	inactive	inactive	inactive	inactive	inactive	inactive	inactive	inactive	inactive						
CCCCCCCOC(=O)CCC	inactive	inactive	inactive	inactive	inactive	inactive	inactive	inactive	inactive	inactive						
C=C1C2CCC(C2)C1(C)C (stereo not given)	inactive	inactive	inactive	inactive	inactive	inactive	inactive	inactive	inactive	inactive						
C=CC(=O)OCCOC1C2CCC1C1CC=CC12 (stereo not given)	inactive	inactive	inactive	inactive	inactive	inactive	inactive	inactive	inactive	inactive						
CCCCCc1ccc(Cl)cc1	inactive	inactive	inactive	inactive	inactive	inactive	inactive	inactive	inactive	inactive						
C[Si](C)O[Si](C)(C)O[Si](C)(C)O[Si](C)C	inactive	inactive	inactive	inactive		inactive	inactive	inactive	inactive	inactive		46.2 µM (active)				
CC1(C)O[C@@H]2C[C@H]3[C@@H]4C[C@H](F)C5=CC(=O)CC[C@]5(C)[C@H]4[C@@H](O)C[C@]3(C)[C@]2(C(=O)CO)O1	inactive	inactive	inactive	inactive	inactive	inactive	inactive	inactive	inactive	inactive						
CCCCC(CC)COC(=O)c1ccccc1O (stereo not given)	inactive	inactive	inactive	inactive		inactive	inactive	inactive	inactive	inactive		32.5 µM (active)				
CCC(C)(C)C1CCCCC1OC(C)=O (stereo not given)	inactive	inactive	inactive	inactive	inactive	inactive	inactive	inactive	inactive	inactive						
O=C1CCCCCCCCCCC(=O)OCCO1	inactive	inactive	inactive	inactive	inactive	inactive	inactive	inactive	inactive	inactive						
CC(C)c1ccc(C#N)cc1	inactive	inactive	inactive	inactive	inactive	inactive	inactive	inactive	inactive	inactive						
Nc1ccc(N=Nc2ccccc2)c(N)n1		inactive		inactive	inactive	inactive	inactive	inactive	inactive	inactive	70.5 µM (active)			70.9 µM (active)		
ON(Cc1ccccc1)Cc1ccccc1	inactive	inactive	inactive	inactive	inactive	inactive	inactive	inactive	inactive	inactive						
